Screening data as filed in PubChem.
Shown is part of a subset that was picked to be rich in hits.
RBX1-CUL1 inh – blocks human RBX1-Cullin-1 di-ubiquitin formation | P62877+Q13616 | 140,000 tested, 0.6% active | inhibition, % at 10 µM | in vitro K48 di-Ub FRET, acceptor:donor ratio, 45 min | AID 1347404; in the data active means inhibition above about 25%
Target sequence (P62877 whole entry, looked up): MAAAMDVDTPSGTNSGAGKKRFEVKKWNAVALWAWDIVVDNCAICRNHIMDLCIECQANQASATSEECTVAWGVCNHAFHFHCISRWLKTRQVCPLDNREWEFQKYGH
Target sequence (Q13616 whole entry, looked up): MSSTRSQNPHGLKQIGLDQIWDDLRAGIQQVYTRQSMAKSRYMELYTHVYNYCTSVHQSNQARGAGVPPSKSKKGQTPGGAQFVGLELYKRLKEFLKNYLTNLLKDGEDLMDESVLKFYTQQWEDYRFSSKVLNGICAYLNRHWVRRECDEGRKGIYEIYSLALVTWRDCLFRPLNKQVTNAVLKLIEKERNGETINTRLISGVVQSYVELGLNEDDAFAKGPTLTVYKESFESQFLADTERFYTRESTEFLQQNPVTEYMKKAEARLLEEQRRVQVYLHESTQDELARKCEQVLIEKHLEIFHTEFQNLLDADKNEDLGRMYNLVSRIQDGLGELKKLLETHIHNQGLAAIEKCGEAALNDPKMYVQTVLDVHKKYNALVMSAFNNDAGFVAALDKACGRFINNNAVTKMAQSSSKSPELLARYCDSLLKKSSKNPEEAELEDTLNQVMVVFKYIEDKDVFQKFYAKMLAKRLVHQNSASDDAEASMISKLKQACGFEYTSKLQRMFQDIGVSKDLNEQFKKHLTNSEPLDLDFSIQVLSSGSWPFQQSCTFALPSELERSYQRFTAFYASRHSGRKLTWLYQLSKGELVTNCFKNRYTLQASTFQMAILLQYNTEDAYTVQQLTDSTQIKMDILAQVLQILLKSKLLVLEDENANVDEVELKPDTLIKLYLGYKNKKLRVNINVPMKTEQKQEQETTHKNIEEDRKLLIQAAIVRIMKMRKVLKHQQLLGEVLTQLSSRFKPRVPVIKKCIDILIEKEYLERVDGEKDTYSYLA
* marks the source's active call; other numbers are inactive results.

SMILES	RBX1-CUL1 inh
Cc1ccccc1COc1ccc(Br)cc1/C=C1\C(=O)NN(c2ccccc2)C1=O	49.5*
O=C1C(=O)N(c2nccs2)C(c2ccc(Cl)cc2)C1C(=O)c1ccccc1 (centres undefined)	63.6*
CC(=O)Oc1c(C)c(=O)n(C)c2ccccc12	-4.3
CC(C)C(C(=O)OCC(=O)c1ccc(F)cc1)N1C(=O)c2cc(Cl)c(Cl)cc2C1=O (centres undefined)	0.1
N=C1C(Br)C(=O)Nc2nnc(-c3ccc(Cl)cc3)n21 (centres undefined)	31.5*
CCOc1cc(/C=C2\C(=O)NN(c3ccccc3)C2=O)cc(Br)c1OCc1ccc(Cl)c(Cl)c1	11.8
COc1cccc([C@H]2Nc3ccc(S(=O)(=O)Nc4ccc(C)c(C)c4)cc3[C@H]3C=CC[C@H]32)c1	-5.3
COc1cc(/C=C2\C(=O)NN(c3ccccc3)C2=O)cc(Br)c1OCCCOc1ccccc1	2.8
Cc1cc(C)cc(N=Cc2ccccc2[N+](=O)[O-])c1	-0.4
c1ccc(C2=NOC3=NC(c4ccccc4)=NOC3=N2)cc1	16.8
CCOC(=O)c1cccc2c1N[C@@H](c1ccc(F)cc1)[C@H]1CC=C[C@@H]21	10.2
COCC1CCCCN1Cc1nc(-c2ccccc2C)oc1C (centres undefined)	3.0
O=C(Cc1ccccc1Cl)N1CCN(c2ncccn2)CC1	9.3
CCOc1ccccc1C1CC(=O)N=C2C1C(=O)N(C)c1ncnn12 (centres undefined)	6.8
CCC(C)NC(=O)c1ccccc1NC(=O)c1ccncc1 (centres undefined)	6.2
CCOc1cc(/C=C2\C(=O)NC(=S)N(c3ccc(Br)cc3)C2=O)cc(Br)c1O	7.2
CC(C)c1ccc(C(C[N+](=O)[O-])c2c(-c3ccccc3)n(C)c3ccccc23)cc1 (centres undefined)	-3.0
O=C1Nc2c(cc([N+](=O)[O-])cc2[N+](=O)[O-])C(=O)C1(Cl)Cl	21.2
Cc1cc([N+](=O)[O-])c(NCc2cccnc2)c([N+](=O)[O-])c1	-6.5
O=C1NC(=Nc2cc(Cl)cc(Cl)c2)S/C1=C\c1ccco1	27.7*
O=C(NCc1cccnc1)C1CCN(C2CCN(C(=O)C3=CCCCC3)CC2)CC1	-3.9
Cc1cccc(NS(=O)(=O)c2ccc3c(c2)[C@H]2C=CC[C@H]2[C@@H](c2ccc(C(C)(C)C)cc2)N3)c1	-1.5
COc1cc(/C=C2\C(=O)NN(c3ccccc3)C2=O)cc(Cl)c1OCCCOc1cccc(C)c1	22.7
CC(C)(O)C(=O)/C=C/c1cccc2ccccc12	53.9*
O=C1C=Cc2ccc(N3CCOCC3)c3cccc1c23	-5.8
SMILES	RBX1-CUL1 inh
O=C(Nc1ccc2cc3ccc(NC(=O)c4ccc(=O)oc4)cc3nc2c1)c1ccc(=O)oc1	39.8*
CN(C(=O)c1cccs1)C(Cc1ccccc1)C1CCN(C(=O)CSc2ncccn2)CC1 (centres undefined)	6.5
COC(=O)c1ccc(NC(=O)CSc2nc(C)nc3sc4c(c23)CCC4)cc1	2.9
N#C/C(=C\c1ccc(Cl)s1)C(N)=O	2.9
COc1cccc(-n2cc(CN(C)C(=O)CCC3(Cc4ccc(OC)cc4F)CCC(=O)N3)cn2)c1 (centres undefined)	5.1
N#Cc1c(-c2ccccc2)cc(-c2cccs2)nc1SCCN1CCOCC1	0.5
COc1cc2c(c(O)c1OC)C(=O)C(=O)CC=C2	32.5*
CC(Cc1cc(C(=O)N(C)Cc2cnn(-c3ccc(F)cc3)c2)on1)c1ccccc1 (centres undefined)	0.1
CCN(CCn1cccn1)Cc1cccc(OCC(O)CN2CCOCC2)c1 (centres undefined)	-1.4
CCOC(=O)c1c(NC(=O)c2cccs2)sc(C)c1-c1ccc(OC)cc1	3.5
CN1C(=O)/C(=C/c2cccn2C(C)(C)C)C(=O)NC1=S	86.8*
O=C(O)c1ncccc1C(=O)N1CCN(c2ccccc2F)CC1	-11.8
COC(=O)c1ccc(C(=O)Nc2ccc(-c3nc4cc(NC(=O)c5ccc(C(=O)OC)cc5)ccc4o3)cc2)cc1	12.7
Cc1occc1C(=O)N(C)CC1CCN(CCc2ccccc2F)CC1	0.2
N#CCC(=O)N1NC(=Nc2ccccc2)SCC1=O	4.7
COc1cc(/C=C2\C(=O)NN(c3ccccc3)C2=O)cc(Br)c1OCc1ccccc1C	93.6*
CNCc1cn(C2CCN(C(=O)c3ccc4ncccc4c3)CC2)nn1	7.5
O=C(NCCC(c1ccccc1)c1ccccc1)c1cc2ccccc2c(=O)o1	-3.0
CCCCc1ccc(N=Nc2ccc(C#N)cc2)cc1	-0.3
CN1CCN(c2cc3ccccc3c(=O)c3ccccc23)CC1	-2.7
Cc1cc(CN2CC[C@@H](N3CCC(O)CC3)[C@H](O)C2)oc1C	0.8
CC1=NNC(=O)C1N=Nc1c(C)n(C)n(-c2ccccc2)c1=O (centres undefined)	39.0*
CCOC(=O)c1ccc(NC(=O)C2=CC3C(=O)CC(c4ccccc4)CC3=NC2=O)cc1 (centres undefined)	-8.6
CCOc1cc(/C=C2\C(=O)NN(c3ccccc3)C2=O)cc(Br)c1OCc1ccc(C)cc1	8.6
CCOc1cc(/C=C2/C(=O)NN(c3ccc(C(=O)OC)cc3)C2=O)cc(Br)c1OC(C)=O	18.8
SMILES	RBX1-CUL1 inh
CCc1ccc(C(=O)CC=Nc2cccc(C(F)(F)F)c2)cc1	5.6
CCS(=O)(=O)Oc1ccc2c(C)cc(=O)oc2c1	5.2
Cc1cccc2sc(NC(=O)c3sc4nc5c(c(C(F)(F)F)c4c3N)CCCC5)nc12	2.9
CCOC(=O)c1c(C)n(-c2ccccc2)c2cc([N+](=O)[O-])c(O)c([N+](=O)[O-])c12	-0.2
CN(C(=O)CN1C(=O)CSC1=O)C1CCCN(C2Cc3ccccc3C2)C1 (centres undefined)	0.2
Cc1ccc(C)c(NC(=O)c2c(C)noc2C)c1	1.0
CC1(N2CCOCC2)C(=O)c2ccccc2C1=O	-0.2
O=C(Nc1nc2ccccc2s1)C(C(F)(F)F)C(F)(F)F	74.2*
OC(Cc1ccccc1)c1ccc2c(c1)CN(Cc1cc(F)cc(F)c1)CCO2 (centres undefined)	-0.6
CC(C)CNC(=O)c1coc(COc2cccc3cccnc23)n1	6.4
O=C(NC(=S)N1CCc2ccccc2C1)C12CC3CC(CC(C3)C1)C2	2.7
O=C1NN(c2ccccc2)C(=O)/C1=C/c1cc(Br)ccc1OCc1c(Cl)cccc1Cl	-1.4
O=C(/C=C/c1c(Cl)cccc1Cl)Nc1ncccn1	-2.8
O=C1C(=O)N(c2ccccn2)C(c2ccccc2Cl)C1C(=O)c1ccccc1 (centres undefined)	28.9*
Cc1cccc(Oc2coc3cc(OCC(=O)OC4CCCCC4)ccc3c2=O)c1	6.2
COc1cc(Cl)c(CC2=NC(=S)N(C)C2=O)cc1OC	9.2
COc1cc(NC(=S)NCc2ccccc2OC)c(OC)cc1Cl	-0.7
COC(=O)c1ccc(C(=O)OC)c(NC(=O)c2ccc(Br)cc2)c1	-8.9
COc1cc(/C=C2\C(=O)NN(c3ccccc3)C2=O)ccc1OCCOCCOc1ccccc1C	3.2
COc1cc(CNC(C)c2ccccc2)cc(Br)c1OCC(N)=O (centres undefined)	-6.9
CC1CN(C(=O)/C=C/c2ccc(F)cc2)C(C)CN1C(=O)/C=C/c1ccc(F)cc1 (centres undefined)	-2.1
CCCC(C)NS(=O)(=O)c1c(C)cc(C)cc1C (centres undefined)	-10.1
O=C(NC1CCCC1)c1ccc(N2CCOCC2)cc1	-4.3
O=C(NC1(C(Cl)(Cl)Cl)Oc2cc(Cl)c(Cl)cc2O1)Sc1ccccc1	49.4*
N#Cc1cc(C#N)c(Cl)nc1Cl	3.5
COc1ccc(-c2[nH]nc3c2C(c2ccoc2)C(C#N)C(=N)O3)cc1 (centres undefined)	-6.5
COc1cccc(CCC2CCCN(C(=O)CN3CCCC3=O)C2)c1 (centres undefined)	-7.7
NS(=O)(=O)c1ccc(CNC(=O)/C=C/c2c(Cl)cccc2Cl)cc1	15.8
